# Results: the supplement of paper PMC8728848
# The full list was thinned out, with the strongest signals kept by preference.
# Key:
# Assay in all cases: glycan array binding signal (z-score within array); higher = stronger binding
# Details in all cases: glycan notation: IUPAC condensed, linker removed
# [1] = molecular target: GlcA(b1-3)Gal
# How it was run: (§1)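 Arrays were curated from the Consortium for Functional Glycomics database, 3228 in total, and kept only where the protein sequence was available. Binding is expressed as a within-array Z-score. This score was averaged across arrays of the same protein sequence at different concentrations or buffers and across linkers, and negative values can be read as non-binding.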
# [2] = molecular target: GlcA3S(b1-3)Gal(b1-4)GlcNAc(b1-2)Man
# How it was run: as §1
# [3] = molecular target: GlcNAc(a1-4)Gal(b1-4)GalNAc
# How it was run: as §1
# [4] = molecular target: GlcNAc(a1-4)Gal(b1-4)GlcNAc(b1-3)Gal(b1-4)[Fuc(a1-3)]GlcNAc(b1-3)Gal(b1-4)[Fuc(a1-3)]GlcNAc
# How it was run: as §1
# [5] = molecular target: GlcNAc(b1-2)[GlcNAc(b1-4)]Man(a1-3)[GlcNAc(b1-4)][GlcNAc(b1-2)[GlcNAc(b1-6)]Man(a1-6)]Man(b1-4)GlcNAc(b1-4)[Fuc(a1-6)]GlcNAc
# How it was run: as §1
# [6] = molecular target: GlcNAc(b1-3)Fuc
# How it was run: as §1
# [7] = molecular target: GlcNAc(b1-3)Gal(b1-4)GlcNAc(b1-2)[GlcNAc(b1-3)Gal(b1-4)GlcNAc(b1-6)]Man(a1-6)[GlcNAc(b1-3)Gal(b1-4)GlcNAc(b1-2)Man(a1-3)]Man(b1-4)GlcNAc(b1-4)GlcNAc
# How it was run: as §1
# [8] = molecular target: GlcNAc(b1-3)Gal(b1-4)GlcNAc(b1-3)[GlcNAc(b1-3)Gal(b1-4)GlcNAc(b1-3)]GalNAc
# How it was run: as §1
# [9] = molecular target: Man(a1-2)Man(a1-3)Man
# How it was run: as §1
# [10] = molecular target: Neu5Ac(a2-3)Gal
# How it was run: as §1
# [11] = molecular target: Neu5Ac(a2-3)Gal(b1-3)GalNAc(b1-4)[Neu5Ac(a2-3)]Gal(b1-4)Glc
# How it was run: as §1
# [12] = molecular target: Neu5Ac(a2-3)Gal(b1-3)GalNAc(b1-4)[Neu5Ac(a2-8)Neu5Ac(a2-3)]Gal(b1-4)Glc
# How it was run: as §1
# [13] = molecular target: Neu5Ac(a2-3)Gal(b1-3)[Neu5Ac(a2-6)]GlcNAc(b1-3)[Fuc(a1-3)[Gal(b1-4)]GlcNAc(b1-6)]Gal(b1-4)Glc
# How it was run: as §1
# [14] = molecular target: Neu5Ac(a2-3)Gal(b1-3)]Neu5Ac(a2-3)Gal(b1-4)]GlcNAc
# How it was run: as §1
# [15] = molecular target: Neu5Ac(a2-3)Gal(b1-4)GlcNAc(b1-2)Man(a1-3)[GlcNAc(b1-4)][Neu5Ac(a2-3)Gal(b1-4)GlcNAc(b1-2)Man(a1-6)]Man(b1-4)GlcNAc(b1-4)GlcNAc
# How it was run: as §1
# [16] = molecular target: Neu5Ac(a2-3)Gal(b1-4)GlcNAc(b1-3)[Neu5Ac(a2-3)Gal(b1-4)GlcNAc(b1-6)]GalNAc
# How it was run: as §1
# [17] = molecular target: Neu5Ac(a2-3)Gal(b1-4)[Fuc(a1-3)]GlcNAc(b1-3)Gal(b1-4)GlcNAc
# How it was run: as §1
# [18] = molecular target: Neu5Ac(a2-3)Gal(b1-4)[Fuc(a1-3)]GlcNAc(b1-6)[Neu5Ac(a2-3)Gal(b1-3)]GalNAc
# How it was run: as §1
# [19] = molecular target: Neu5Ac(a2-6)Gal(b1-4)Glc
# How it was run: as §1
# [20] = molecular target: Neu5Ac(a2-6)Gal(b1-4)GlcNAc(b1-2)Man
# How it was run: as §1
# [21] = molecular target: Neu5Ac(a2-6)Gal(b1-4)GlcNAc(b1-2)Man(a1-6)[GlcNAc(b1-2)Man(a1-3)]Man(b1-4)GlcNAc(b1-4)GlcNAc
# How it was run: as §1
# [22] = molecular target: Neu5Ac(a2-6)Gal(b1-4)GlcNAc(b1-3)Gal(b1-4)GlcNAc
# How it was run: as §1
# [23] = molecular target: Neu5Ac(a2-6)Gal(b1-4)GlcNAc(b1-3)Gal(b1-4)GlcNAc(b1-3)[Neu5Ac(a2-6)Gal(b1-4)GlcNAc(b1-3)Gal(b1-4)GlcNAc(b1-6)]GalNAc
# How it was run: as §1
# [24] = molecular target: Neu5Ac(a2-6)Gal(b1-4)GlcNAc(b1-3)[Neu5Ac(a2-6)Gal(b1-4)GlcNAc(b1-6)]GalNAc
# How it was run: as §1
# [25] = molecular target: Neu5Ac(a2-6)Gal(b1-4)GlcNAc(b1-6)[Gal(b1-3)GlcNAc(b1-3)]Gal(b1-4)Glc
# How it was run: as §1
# [26] = molecular target: Neu5Ac(a2-6)Gal(b1-4)GlcNAc(b1-6)[Gal(b1-3)]GalNAc
# How it was run: as §1
# [27] = molecular target: Neu5Ac(a2-8)Neu5Ac(a2-8)Neu5Ac(a2-3)[Gal(b1-3)GalNAc(b1-4)]Gal(b1-4)Glc
# How it was run: as §1
binder,measurement,setting,value
PX14343E-bfa-545-24-545 (Bacteroides fragilis) (protein) LDRYPQEELSDGSFWKTPDDANKVVSDLYGYLSTWDQDNDINSDNATMGIKWAAGNVSKGIYDPADQGWSGDYANVRQCNLILSKIDEIPDYPEADKTKALGQVYFFRAYIYFNLIRSFGDVPYIDKPLDLKDMEGITRMPRAEVYEKIMADFDKAIAALPTEWGASDYGRVTKGAAMAMKARAALYYGNWDTAATEAKNVMDLGLYELYDKDNTGKYAELFWEKADGCDEFILVTQFNYPDKTHYLMGWECFPTKGWGGMNPTQSLVDAFEDSEGAPISKSKIYDPTDPFKNRDPRLEVDILHDGEEMYGVTIKVAPLASSGSTGINQHNDATETGYYGQKWLDPSLDPLSDGWNMGKDWVHIRYAEVLLTYAEAKNELQGLDPEAFDAVNQVRRRVGMPELQNTDPSKPTYCATQDDLRQRIRNEWRVEFCLEGGKRMWDIRRWGIAKDVLNAPFEGLKYKIVDNPNDPDKKVDGGKMCILYQGDPIILSGSRYSDNNYLFPVPQSEIDLNPALTQNPGY,glycan array binding signal (z-score),[1],-0.027
same,glycan array binding signal (z-score),[2],-0.441
same,glycan array binding signal (z-score),[3],0.655
same,glycan array binding signal (z-score),[4],8.96
same,glycan array binding signal (z-score),[5],-0.534
same,glycan array binding signal (z-score),[6],-0.635
same,glycan array binding signal (z-score),[7],0.412
same,glycan array binding signal (z-score),[8],-0.23
same,glycan array binding signal (z-score),[9],-0.688
same,glycan array binding signal (z-score),[10],-0.082
same,glycan array binding signal (z-score),[11],-0.236
same,glycan array binding signal (z-score),[12],-0.153
same,glycan array binding signal (z-score),[13],0.395
same,glycan array binding signal (z-score),[14],-1.08
same,glycan array binding signal (z-score),[15],0.058
same,glycan array binding signal (z-score),[16],-0.912
same,glycan array binding signal (z-score),[17],-0.873
same,glycan array binding signal (z-score),[18],0.423
same,glycan array binding signal (z-score),[19],-0.096
same,glycan array binding signal (z-score),[20],-0.34
same,glycan array binding signal (z-score),[21],0.074
same,glycan array binding signal (z-score),[22],-0.139
same,glycan array binding signal (z-score),[23],2.92
same,glycan array binding signal (z-score),[24],2.89
same,glycan array binding signal (z-score),[25],-0.484
same,glycan array binding signal (z-score),[26],-0.085
same,glycan array binding signal (z-score),[27],-0.399
